# Results reported in PubChem BioAssay AID686978 (National Center for Advancing Translational Sciences (NCATS), 2013).
# Screen size: about 420,000 compounds; about 64,000 (15%) were called active. Roughly 27% stayed inconclusive and do not appear here. The call rests on the fitted dose curve; in most records, active means well fitted inhibition curve with a large enough effect; inconclusive means small, poorly fitted or top-dose-only effect; inactive means flat fitted curve, though single readings scatter. Not all results are given here.
# Experiment: qHTS for Inhibitors of human tyrosyl-DNA phosphodiesterase 1 (TDP1): qHTS in cells in absence of CPT; further: nearly all actives have a fitted effect of over 55% in size
# Conditions: DT40 Tdp1-/- hTDP1 cells, no CPT, ATP luminescence, 48 h; activity change, negative = growth inhibition: at 46.2 µM (top of the series)
# Text: Human tyrosyl-DNA phosphodiesterase 1 (TDP1) is a novel repair gene, and we propose to use it as a new target for anticancer drug development. TDP1 is not an essential protein, but under treatment with topoisomerase I poison (camptothecin: CPT), TDP1 works as a critical factor for cell survival. To directly identify novel TDP1 inhibitors active in a cellular environment, we have knocked-out the Tdp1 gene in chicken DT40 cells (Tdp1-/-) and generated a complemented counterpart cells that contains a stable transfection of the human TDP1 gene (Tdp1-/-;hTDP1 cells). For the primary screen, Tdp1-/-;hTDP1 cells will be exposed to small molecules in the presence or absence of CPT, and their growth kinetics will be evaluated after 48 hours by measuring ATP activity. […] The hit compounds will then be evaluated in the presence or absence of CPT using Tdp1-/- cells. […] In tertiary assays, biochemical gel-based assays will be used to assess whether the hit compounds specifically target TDP1.
# To this end, we have screened this cell line against the MLSMR in two primary screens. In one screen we add CPT and in the other we screen in the absence of CPT; this AID represents the screen where CPT was absent.
# NIH Chemical Genomics Center [NCGC]
# NIH Molecular Libraries Probe Centers Network [MLPCN]
# Assay Submitter (PI): Yves Pommier, NCI
# DT40-hTDP1 cells without 20 nM Camptothecin (add 20 microL of DMSO in 1 L of cell culture medium) were dispensed at 400 cells/5microL/well in tissue culture treated 1536-well white wall/solid bottom assay plates (Greiner Bio-One North America, NC, U.S.A.) using a Multidrop Combi 8 channel dispenser (Thermo Fisher, Waltham, MA, USA). 23 nL compounds and controls were transferred using the pin tool (Kalypsys, San Diego, CA, USA) to the assay plates. The assay plates were then incubated at 37 masculineC for a minimum 48 hr. Three microL of Cell Titer Glo solution was added to the plates and incubated at RT in dark for 30 min. Luminescence was read using ViewLux (Perkin Elmer) with 1 sec exposure slow speed, high gain and 2x binning.
# On the % scale 0 is the no-effect control and ±100 the full control effect; potency means the concentration at half of the fitted maximal effect.
Compound,"activity change, negative = growth inhibition",Potency
Cc1ccc(NC(=O)c2cccc(N(C)C)c2)cc1NC(=O)c1ccc(O)cc1,-28.1% (inactive),–
COC(=O)Cc1ccc(OCC(=O)Nc2ccc(OC(F)(F)F)cc2)cc1,0.899% (inactive),–
Cc1nc2ccc(N)nc2nc1C,0.191% (inactive),–
COc1ccc2ccccc2c1CNCc1ccccn1,-28.3% (inactive),–
FC(F)(F)c1nnc2ccc(N3CCN(c4ccccc4)CC3)nn12,-23.8% (inactive),–
O=C1Oc2ccccc2C(=O)/C1=C/c1ccccc1O,–,8.2 µM (active)
O=C1OC(Cc2ccccc2)C(c2ccccc2)C1=O (stereo unspecified),-11.7% (inactive),–
O=C(Cc1ccccc1)NNC(=O)C1CCN(c2ncccn2)CC1,-26.3% (inactive),–
CCOc1ccc(NC(=O)c2ccc(NC(=O)COC(=O)c3ccc(NC(=O)CC#N)cc3)cc2)cc1,-0.473% (inactive),–
CCC(=O)Nc1ccc2nc(SCC(=O)N3CCc4ccccc43)sc2c1,–,10.3 µM (active)
COc1cccc(NC(=O)Cn2c3ccccc3c3nc4n(c(=O)c32)CCS4)c1,-18% (inactive),–
FC(F)(F)Oc1ccc(-c2cn3cccnc3n2)cc1,-19% (inactive),–
Cc1cc(C)cc(N)c1,-1.73% (inactive),–
COc1ccc2c(C)cc(SCC(=O)NCC3CCCO3)nc2c1 (stereo unspecified),1.68% (inactive),–
CCOC(=O)COc1nc(C)cc(C(F)(F)F)c1C#N,-3.92% (inactive),–
O=S(=O)(Nc1ncccn1)c1ccc(NS(=O)(=O)c2cccc(Cl)c2Cl)cc1,-12.9% (inactive),–
Cc1ccc(C(=O)c2c(NC(=O)c3ccccc3)sc(C)c2C)cc1,–,23.1 µM (active)
CC(=O)c1ccc(Oc2cc(C)nc(-n3nc(C)cc3C)n2)cc1,–,0.58 µM (active)
CCS(=O)(=O)N1CCCC(C(=O)NCCCN(C)Cc2ccccc2)C1 (stereo unspecified),2.93% (inactive),–
COC(=O)c1sc(-c2ccc(C(C)(C)C)cc2)cc1NC(=O)/C=C/C(=O)O,–,4.61 µM (active)
O=C(O)c1cc2ccccc2c(=O)s1,-6.59% (inactive),–
Cc1cc(/C=C2/SC(=O)N(CC(=O)N3CCCC3)C2=O)ccc1N1CCOCC1,–,23.1 µM (active)

Compound,"activity change, negative = growth inhibition",Potency
O=C(c1snnc1-c1ccccc1)N1CCOCC1,7.46% (inactive),–
Cc1[nH]c2ccccc2c1C(=O)COC(=O)C(C)C,-19% (inactive),–
Cn1c(C(=O)NCCc2ccsc2)cc2c(=O)n(C)c3ccccc3c21,–,16.4 µM (active)
CCOC(=O)c1[nH]c(C)c(CCC(=O)NCc2ccccc2C)c1C,-8.09% (inactive),–
O=C(Nc1ccc(Cl)cc1)C1c2cccc[n+]2CC(=O)N1Cc1ccc2c(c1)OCO2 (stereo unspecified),–,1.03 µM (active)
Cc1nonc1NC(=O)c1oc2ccccc2c1C,15.9% (inactive),–
COc1cccc(C(=O)N2CCCC(CCC(=O)NCc3ccc(F)c(F)c3)C2)c1 (stereo unspecified),-58.6% (inactive),–
CCOC(=O)c1c(N)sc2c1CCCC2=O,-23.7% (inactive),–
CCCN=C1N(C)C[C@@H]2[C@@H]3C(=O)N(Cc4ccccc4)C(=O)[C@@H]3[C@](C)(C(=O)OC)N12,2.25% (inactive),–
Cc1ccc(-c2ccc(CN3C(C(C)C)C(=O)N(Cc4cn(CCC5OCCO5)nn4)CCS3(=O)=O)cc2)cc1 (stereo unspecified),–,7.31 µM (active)
Cc1nc2ccccc2c(=O)n1-c1ccc(NS(=O)(=O)c2ccc(F)cc2F)cc1,-14.2% (inactive),–
Cc1ccc2nc(-c3cccc(Br)c3)cc(C(=O)Nn3cnnc3)c2c1,6.51% (inactive),–
CN(C(=O)COC(=O)c1cc(=O)[nH]c2ccccc12)C1CCCCC1,-24.9% (inactive),–
CC(OC(=O)c1ccc(Cl)cc1O)C(=O)NCCC1=CCCCC1 (stereo unspecified),-14% (inactive),–
Cc1[nH]n(C(N)=S)c(=O)c1N=Nc1ccc(Cl)cc1Cl,-0.416% (inactive),–
CCN(CC(=O)NCc1cccs1)S(=O)(=O)c1ccc(NC(C)=O)cc1,-24.5% (inactive),–
CC(=O)c1c(C)n(-c2ccc(N(C)C)cc2)c2ccc(OCC(N)=O)cc12,–,23.1 µM (active)
CS(=O)(=O)N1CCc2nc(-c3ccccc3)sc2C1,2.11% (inactive),–
CC(=O)c1cccc(NC(=O)c2cc(C)nn2-c2ccccc2)c1,-28.1% (inactive),–
Cc1c(CCOC(=O)CC23CC4CC(CC(C)(C4)C2)C3)sc[n+]1Cc1ccc([N+](=O)[O-])cc1,–,18.4 µM (active)
CCCN(c1ccc(C)cc1)c1nc(=O)c2cccnc2s1,–,18.4 µM (active)
CN(CC(=O)NC1CCCCC1)S(=O)(=O)c1cccc2cccnc12,-25.1% (inactive),–

Compound,"activity change, negative = growth inhibition",Potency
C=CCc1cccc2cc(C(=O)OCC)c(=O)oc12,-20% (inactive),–
Cn1c(C(=O)N2CCCC(C(=O)NCc3ccccc3)C2)cc2sccc21 (stereo unspecified),-15.8% (inactive),–
Cn1nccc1/C=N\NC(=O)c1ccc(Cl)cc1,5.3% (inactive),–
CCOC(=O)c1cc(OC(=O)c2ccccc2Cl)n(-c2ccccc2)n1,6.19% (inactive),–
CCn1c(SC(C)C(=O)Nc2ccc(N3CCOCC3)cc2)nnc1-c1ccco1 (stereo unspecified),-4.59% (inactive),–
Cc1cc(-c2ccc(C)c(S(=O)(=O)N3c4ccccc4CC3C)c2)on1 (stereo unspecified),–,23.1 µM (active)
COc1cnn(-c2ccc([N+](=O)[O-])cc2)c(=O)c1Cl,-25.3% (inactive),–
CCCCc1ccc(S(=O)(=O)NC(=O)C2(C)CCN2C(=O)c2ccccc2)cc1 (stereo unspecified),-2.64% (inactive),–
Cc1coc(C)c1C(=O)CC1(O)C(=O)N(C)c2ccc(Cl)cc21 (stereo unspecified),-16.7% (inactive),–
Cc1c(NC(=S)NC(=O)CCc2ccccc2)c(=O)n(-c2ccccc2)n1C,-15.1% (inactive),–
Cc1nc(N)[nH]c(=O)c1Oc1cccc(C(F)(F)F)c1,-2.45% (inactive),–
O=C(O)C1=C/C(=C/C=[N+]2c3cc(O)c(O[C@H]4OC(CO)[C@@H](O)[C@@H](O)[C@@H]4O)cc3C[C@@H]2C(=O)[O-])C[C@H](C(=O)O)N1 (stereo partly specified),-27.2% (inactive),–
CC(C)C(NC(=O)c1c(F)cccc1F)C(=O)NNC(=O)c1ccccc1 (stereo unspecified),11.9% (inactive),–
CCOC(=O)c1ccc(NC(=S)N2CCCC2)cc1,0.979% (inactive),–
CC(=O)c1ccc(NC(=O)C2CC(=O)Nc3nc4ccccc4n32)cc1 (stereo unspecified),-8.52% (inactive),–
CC(CO)(CO)NC(=O)c1ccc(=O)[nH]n1,7.23% (inactive),–
Cn1c(N)c(C(=O)COC(=O)COc2ccc(Cl)cc2)c(=O)n(C)c1=O,-19% (inactive),–
Cn1c(C(=O)OC(C(=O)NC2CCCCC2)c2ccccn2)cc2sccc21 (stereo unspecified),-19.1% (inactive),–
CC12C(=O)N(c3ccccc3)C(=O)C1C(c1ccccc1)N1CCCN12 (stereo unspecified),-2.82% (inactive),–
CSc1nc(-c2ccco2)nn1C(=O)CCc1ccccc1,-2.42% (inactive),–
CNC(=S)N1CCN(c2ccccn2)CC1,0.242% (inactive),–
O=C1c2cccc3cccc(c23)C(=O)N1CCCCCc1n[nH]c(=S)o1,-12.8% (inactive),–
